Consider 40 molecules from PubChem BioAssay (Tox21).

Records with an inconclusive call do not appear. Calls of active or inactive are those of the source. Calls follow the shape of the full dose curve.
% is scaled to controls: 0 for no effect and ±100 for the full control effect.

Acetylcholinesterase (Homo sapiens), sequence (P22303 whole entry, looked up): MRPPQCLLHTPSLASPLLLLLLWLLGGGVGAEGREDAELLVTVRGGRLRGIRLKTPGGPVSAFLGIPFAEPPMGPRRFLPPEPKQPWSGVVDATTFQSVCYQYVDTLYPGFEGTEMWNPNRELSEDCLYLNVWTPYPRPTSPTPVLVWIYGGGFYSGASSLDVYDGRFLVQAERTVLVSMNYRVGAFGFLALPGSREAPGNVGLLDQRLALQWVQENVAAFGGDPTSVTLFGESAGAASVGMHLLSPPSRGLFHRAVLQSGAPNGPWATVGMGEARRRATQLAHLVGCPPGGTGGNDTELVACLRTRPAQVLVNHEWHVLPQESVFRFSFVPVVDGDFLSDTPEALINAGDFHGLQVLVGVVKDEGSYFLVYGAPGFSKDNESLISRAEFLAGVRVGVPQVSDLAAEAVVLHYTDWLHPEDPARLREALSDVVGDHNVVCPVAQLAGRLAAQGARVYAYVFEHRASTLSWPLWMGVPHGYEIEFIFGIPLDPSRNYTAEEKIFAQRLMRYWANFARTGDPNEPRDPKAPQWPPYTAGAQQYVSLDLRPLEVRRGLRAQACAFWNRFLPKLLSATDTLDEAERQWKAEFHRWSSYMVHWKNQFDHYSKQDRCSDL

The target of one assay is Acetylcholinesterase (Homo sapiens) (UniProt P22303). The assay can be described thus: Acetylcholinesterase (AChE) small molecule antagonists: fluorescence cell-based qHTS assay (AID 1347398). Also: nearly all actives have a fitted effect of over 50% in size. As to conditions: SH-SY5Y cells; Potency: AChE activity; outcome: AChE activity; series mostly up to 115 µM; activity change, negative = inhibition: at the top concentration. Summed up:
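Using neuroblastoma SH-SY5Y cells as the enzyme source, test chemicals are preincubated 30 min at 37 C; AChE-driven acetylthiocholine cleavage is then quantified by thiocholine-dependent Thiolite Green fluorescence after 40 min at room temperature.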
Regarding `O=C(O)C(Cc1cc(I)c(O)c(I)c1)c1ccccc1` (stereo unspecified), the “activity change, negative = inhibition” value is -3.88% [at 53.7 µM] (inactive).

On to `NCCO`, for which the Potency result was “inactive”.

Consider `Oc1ccc2c(c1)-c1ccccc1C2`, for which the “activity change, negative = inhibition” value was -3.19% (inactive).

For the molecule `CNC(=O)c1c(I)c(NC(=O)CCCCC(=O)Nc2c(I)c(C(=O)O)c(I)c(C(=O)NC)c2I)c(I)c(C(=O)O)c1I`, the “activity change, negative = inhibition” value is 0.639% [at 53.7 µM] (inactive).

Take `CNCC[C@@H](Oc1ccccc1C)c1ccccc1`: the “activity change, negative = inhibition” value was 4.42% [at 53.7 µM] (inactive).

Consider `CCOC(=O)[C@H](CCc1ccccc1)N[C@@H](C)C(=O)N1C(=O)N(C)C[C@H]1C(=O)O`, for which the “activity change, negative = inhibition” value is 0.806% [at 53.7 µM] (inactive).

As for `CCN(CCC#N)c1ccc(N=Nc2ccc([N+](=O)[O-])cc2)cc1`, the “activity change, negative = inhibition” value was 1.3% (inactive).

With `CCN(CCCc1ccccc1)CCCc1ccccc1`, the “activity change, negative = inhibition” value is -18.9% [at 53.7 µM] (inactive).

On to `OC1CCCCC1`, for which the Potency entry is “inactive”.

Consider `CC(C)(C)C(=O)C1C(=O)c2ccccc2C1=O`, for which the Potency result is “inactive”.

Take `ClC/C=C\CCl`: the “activity change, negative = inhibition” value is 9.88% (inactive).

For the molecule `COC1=CC(=O)C[C@@H](C)[C@]12Oc1c(Cl)c(OC)cc(OC)c1C2=O`, the Potency entry was “inactive”.

On to `CCN(CC)CCOC(=O)C1(C2CCCCC2)CCCCC1`, for which the “activity change, negative = inhibition” value is -21.4% [at 53.7 µM] (inactive).

For `Cc1ccc(C(C)C)c(O)c1`, the Potency entry is “inactive”.

In the case of `Cc1ccc2c(c1)C(=O)OC2=O`, the Potency result was “inactive”.

On to `CC(C)=CCC/C(C)=C/C(=O)O`, for which the “activity change, negative = inhibition” value was 0.652% (inactive).

Regarding `CCCCCCCCCCCCCCCO`, the Potency entry is “inactive”.

Take `c1ccc2c(c1)ccc1cc3c(ccc4ccccc43)cc12`: the Potency entry is “inactive”.

With `COc1cc(C(=O)NCCCCCC(=O)O)cc(OC)c1OC`, the “activity change, negative = inhibition” value was 1.99% [at 53.7 µM] (inactive).

Take `CCN1C=CN(C)C1C` (stereo unspecified): the “activity change, negative = inhibition” value was -5.27% (inactive).

Consider `C=C(CC)C(=O)c1ccc(OCC(=O)O)c(Cl)c1Cl`, for which the Potency entry was “inactive”.

On to `C[C@@H]1O[C@@H](O[C@@H]2[C@@H](O)[C@H](OCCc3ccc(O)c(O)c3)O[C@H](CO[C@@H]3O[C@H](CO)[C@@H](O)[C@H](O)[C@H]3O)[C@H]2OC(=O)/C=C/c2ccc(O)c(O)c2)[C@H](O)[C@H](O)[C@H]1O`, for which the “activity change, negative = inhibition” value is -9.36% (inactive).

`CC(N)CN` (stereo unspecified): the “activity change, negative = inhibition” value was 1.59% (inactive).

For another assay the target is unchanged. Nature of the assay: Acetylcholinesterase (AChE) small molecule antagonists: enzyme-based qHTS assay with human liver microsomes (AID 1347399). Also: nearly all actives have a fitted effect of over 60% in size. The conditions noted are these: Potency: qHTS inhibition; outcome: qHTS inhibition; series mostly up to 115 µM; activity change, negative = inhibition: at the top concentration. In outline: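 Recombinant human AChE (50 mU/mL in the enzyme mix) and human liver microsomes (0.25 mg/mL final) were preincubated with compound and NADPH (0.25 mg/mL final) for 30 min at 37 C. Acetylthiocholine/DTNB was then added; thiocholine was read colorimetrically after 10 min at room temperature.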
For orientation: Quantitative high-throughput screening tests each substance at several concentrations.
For the molecule `CC(C)(C)c1cc(Cc2cc(C(C)(C)C)c(O)c(C(C)(C)C)c2)cc(C(C)(C)C)c1O`, the Potency result was “inactive”.

Take `CN(C)C(=O)Nc1ccc(Cl)c(Cl)c1`: the Potency result was “inactive”.

Regarding `O=[N+]([O-])c1ccc2c(c1)Cc1ccccc1-2`, the Potency entry was “inactive”.

On to `COC(=O)C1=C(C)NC(C)=C(C(=O)OCC(C)C)C1c1ccccc1[N+](=O)[O-]` (stereo unspecified), for which the Potency entry is “inactive”.

For `C[C@H](CCC(=O)O)[C@H]1CC[C@H]2[C@@H]3CC[C@@H]4C[C@H](O)CC[C@]4(C)[C@H]3C[C@H](O)[C@]12C`, the “activity change, negative = inhibition” value was 2.21% (inactive).

For `Cc1c(C(=O)O)c(O)cc2c1C(=O)c1c(O)c([C@@H]3O[C@H](CO)[C@@H](O)[C@H](O)[C@H]3O)c(O)c(O)c1C2=O`, the Potency entry was “inactive”.

In the case of `CC(C)CC(=O)O`, the “activity change, negative = inhibition” value was 0.163% (inactive).

`CCCCCCc1ccc(-c2ccc(C#N)cc2)cc1`: the “activity change, negative = inhibition” value is -3.67% (inactive).

On to `O=C(Nc1ccc([N+](=O)[O-])cc1Cl)c1cc(Cl)ccc1O`, for which the Potency result was “inactive”.

Regarding `C/C=C(\C)C(=O)OCCc1ccccc1`, the “activity change, negative = inhibition” value was 0.514% (inactive).

Take `O=C1c2ccccc2C(=O)c2c1ccc(O)c2O`: the “activity change, negative = inhibition” value was 0.504% [at 53 µM] (inactive).

With `CCOC(=O)[C@H](O)[C@@H](O)C(=O)OCC`, the “activity change, negative = inhibition” value was -0.965% (inactive).

On to `O=C1c2c(O)ccc(Nc3ccc(CCO)cc3)c2C(=O)c2c([N+](=O)[O-])ccc(O)c21`, for which the “activity change, negative = inhibition” value is 5.58% (inactive).

For `NNC(=O)c1cccc(C(=O)NN)c1`, the “activity change, negative = inhibition” value is 0.467% (inactive).

Regarding `O=C(c1ccccc1)c1ccc2n1CCC2C(=O)O` (stereo unspecified), the “activity change, negative = inhibition” value is 0.239% [at 53 µM] (inactive).

For the molecule `CCC(C(=O)NC(N)=O)c1ccccc1` (stereo unspecified), the “activity change, negative = inhibition” value is -0.151% (inactive).

Consider `CN(Cc1cnc2nc(N)nc(N)c2n1)c1ccc(C(=O)N[C@@H](CCC(=O)O)C(=O)O)cc1`, for which the Potency result is “inactive”.

On to `O=C(O)C(Cc1cc(I)c(O)c(I)c1)c1ccccc1` (stereo unspecified), for which the “activity change, negative = inhibition” value is 0.431% [at 53 µM] (inactive).

In the case of `NCCO`, the Potency entry was “inactive”.

Regarding `Oc1ccc2c(c1)-c1ccccc1C2`, the “activity change, negative = inhibition” value is -0.691% (inactive).

Turning to `CNC(=O)c1c(I)c(NC(=O)CCCCC(=O)Nc2c(I)c(C(=O)O)c(I)c(C(=O)NC)c2I)c(I)c(C(=O)O)c1I`, the “activity change, negative = inhibition” value is -0.579% [at 53 µM] (inactive).

Take `CNCC[C@@H](Oc1ccccc1C)c1ccccc1`: the “activity change, negative = inhibition” value is -1.18% [at 53 µM] (inactive).

For `CCOC(=O)[C@H](CCc1ccccc1)N[C@@H](C)C(=O)N1C(=O)N(C)C[C@H]1C(=O)O`, the “activity change, negative = inhibition” value is 1.68% [at 53 µM] (inactive).

Regarding `CCN(CCC#N)c1ccc(N=Nc2ccc([N+](=O)[O-])cc2)cc1`, the “activity change, negative = inhibition” value is 4.23% (inactive).

Take `CCN(CCCc1ccccc1)CCCc1ccccc1`: the “activity change, negative = inhibition” value was -2.35% [at 53 µM] (inactive).

In the case of `OC1CCCCC1`, the Potency result is “inactive”.

Consider `CC(C)(C)C(=O)C1C(=O)c2ccccc2C1=O`, for which the Potency result is “inactive”.

For `ClC/C=C\CCl`, the “activity change, negative = inhibition” value is 0.935% (inactive).

In the case of `COC1=CC(=O)C[C@@H](C)[C@]12Oc1c(Cl)c(OC)cc(OC)c1C2=O`, the Potency entry is “inactive”.

As for `CCN(CC)CCOC(=O)C1(C2CCCCC2)CCCCC1`, the “activity change, negative = inhibition” value was -1.09% [at 53 µM] (inactive).

On to `Cc1ccc(C(C)C)c(O)c1`, for which the Potency entry is “inactive”.

As to `Cc1ccc2c(c1)C(=O)OC2=O`, the Potency entry was “inactive”.

As for `CC(C)=CCC/C(C)=C/C(=O)O`, the “activity change, negative = inhibition” value is 1.34% (inactive).
